For one sequence, binding signal results are on record in PMC7862700, “An all-to-all approach to the identification of sequence-specific readers for epigenetic DNA modifications on cytosine”.

Holding throughout (assay): DAPPL (digital affinity profiling via proximity ligation, sequencing); 10 mM Tris-HCl pH 7.5, 50 mM NaCl, 1 mM DTT, 4% glycerol, room temperature, 30 min; GST-TFs on glutathione beads, 16-mer random dsDNA library, 0.1% formaldehyde crosslink after washing; high values mean tight binding
For one test, the target named is T1, FEV (Homo sapiens, UniProt Q99581 1-238).
T1 sequence: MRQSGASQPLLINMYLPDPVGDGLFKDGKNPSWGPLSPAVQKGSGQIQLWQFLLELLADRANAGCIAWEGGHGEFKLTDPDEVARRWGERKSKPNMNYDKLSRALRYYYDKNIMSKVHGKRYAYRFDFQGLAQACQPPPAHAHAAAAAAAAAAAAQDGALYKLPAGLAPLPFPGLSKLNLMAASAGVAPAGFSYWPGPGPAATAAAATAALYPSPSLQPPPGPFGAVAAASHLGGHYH
The settings on record: protein: recombinant; tags: N-terminal GST; dsDNA, one strand shown. The gist of the method: (§1)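 Binding signal is given per hexamer as its read frequency for a factor divided by its frequency in the tag-only sample. GST-fused human transcription factors were expressed in yeast, captured on glutathione beads, barcoded with DNA and pooled with that sample, then incubated with 200 nmole of a 16-mer random double-stranded DNA library in Tris/NaCl/DTT/glycerol buffer for 30 min at room temperature. The pools were then washed, crosslinked, proximity-ligated, amplified by PCR and sequenced on an Illumina NextSeq500.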

The target in the next test is ETV5 (Homo sapiens, UniProt P41161 1-510). The following applies: protein: recombinant; tags: N-terminal GST; dsDNA, one strand shown. The procedure, abridged: as §1
Chain of ETV5 (P41161 whole entry): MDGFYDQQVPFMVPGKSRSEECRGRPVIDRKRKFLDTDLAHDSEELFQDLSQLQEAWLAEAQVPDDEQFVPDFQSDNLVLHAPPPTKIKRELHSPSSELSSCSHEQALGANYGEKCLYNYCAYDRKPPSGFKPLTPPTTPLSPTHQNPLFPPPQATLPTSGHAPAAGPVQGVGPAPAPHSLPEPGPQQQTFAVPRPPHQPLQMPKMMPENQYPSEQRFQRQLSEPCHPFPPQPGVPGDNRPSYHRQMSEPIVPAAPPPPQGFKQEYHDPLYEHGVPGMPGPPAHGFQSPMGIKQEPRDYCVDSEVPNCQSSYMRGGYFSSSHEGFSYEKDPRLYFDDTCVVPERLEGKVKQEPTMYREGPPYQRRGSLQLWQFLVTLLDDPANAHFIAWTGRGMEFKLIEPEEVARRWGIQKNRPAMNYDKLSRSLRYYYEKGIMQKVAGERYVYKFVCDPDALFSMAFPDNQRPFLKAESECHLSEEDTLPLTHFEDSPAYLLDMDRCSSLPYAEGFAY
The next test deals with HSF1 (Homo sapiens, UniProt Q00613 1-529). The settings on record: protein: recombinant; tags: N-terminal GST; chain copies: 3; dsDNA, one strand shown. The gist of the method: as §1
Chain of HSF1 (Q00613 whole entry): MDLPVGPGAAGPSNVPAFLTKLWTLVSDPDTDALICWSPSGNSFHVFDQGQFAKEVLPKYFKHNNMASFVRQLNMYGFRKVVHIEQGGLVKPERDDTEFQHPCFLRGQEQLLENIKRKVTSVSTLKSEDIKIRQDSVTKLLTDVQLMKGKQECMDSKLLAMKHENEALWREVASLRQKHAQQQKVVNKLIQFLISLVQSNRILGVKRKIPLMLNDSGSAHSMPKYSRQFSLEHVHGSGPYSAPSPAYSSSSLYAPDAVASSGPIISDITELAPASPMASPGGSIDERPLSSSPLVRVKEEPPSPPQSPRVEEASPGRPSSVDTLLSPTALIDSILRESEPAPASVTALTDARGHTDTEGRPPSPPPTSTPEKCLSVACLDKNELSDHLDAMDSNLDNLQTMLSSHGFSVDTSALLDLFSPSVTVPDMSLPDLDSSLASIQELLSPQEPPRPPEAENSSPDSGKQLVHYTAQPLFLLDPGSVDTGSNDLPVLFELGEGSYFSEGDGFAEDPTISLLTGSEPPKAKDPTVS
Another test has as its target T2, SPIC (Homo sapiens, UniProt Q8N5J4 1-248).
T2 sequence: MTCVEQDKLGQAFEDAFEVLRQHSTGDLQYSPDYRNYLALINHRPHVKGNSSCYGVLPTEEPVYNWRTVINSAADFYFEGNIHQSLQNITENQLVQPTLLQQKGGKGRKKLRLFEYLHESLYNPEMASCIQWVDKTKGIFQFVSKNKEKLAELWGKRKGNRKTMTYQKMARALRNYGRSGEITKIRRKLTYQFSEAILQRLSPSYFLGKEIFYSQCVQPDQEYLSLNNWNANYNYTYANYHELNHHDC
The settings on record: protein: recombinant; tags: N-terminal GST; dsDNA, one strand shown. The gist of the method: as §1

For a further test, the target named is ELF4 (Homo sapiens, UniProt Q99607 1-663). The settings on record: protein: recombinant; tags: N-terminal GST; dsDNA, one strand shown. The gist of the method:
as §1

In a further test the target is T3, ELK4 (Homo sapiens, UniProt P28324-2 1-405).
T3 sequence: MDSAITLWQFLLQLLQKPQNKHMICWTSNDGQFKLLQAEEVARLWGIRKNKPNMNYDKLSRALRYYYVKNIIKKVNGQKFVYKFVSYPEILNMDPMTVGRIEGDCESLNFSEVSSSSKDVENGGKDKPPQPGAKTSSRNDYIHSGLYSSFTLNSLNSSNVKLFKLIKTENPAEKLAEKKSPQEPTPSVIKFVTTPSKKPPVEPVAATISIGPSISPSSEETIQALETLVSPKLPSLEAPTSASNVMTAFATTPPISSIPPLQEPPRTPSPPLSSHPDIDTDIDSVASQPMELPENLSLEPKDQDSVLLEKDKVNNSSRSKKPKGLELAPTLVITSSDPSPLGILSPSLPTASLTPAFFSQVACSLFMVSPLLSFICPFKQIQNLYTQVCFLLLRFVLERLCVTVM
The settings on record: protein: recombinant; tags: N-terminal GST; dsDNA, one strand shown. The gist of the method: as §1

A further test has as its target T4, ETV2 (Homo sapiens, UniProt O00321 1-342).
T4 sequence: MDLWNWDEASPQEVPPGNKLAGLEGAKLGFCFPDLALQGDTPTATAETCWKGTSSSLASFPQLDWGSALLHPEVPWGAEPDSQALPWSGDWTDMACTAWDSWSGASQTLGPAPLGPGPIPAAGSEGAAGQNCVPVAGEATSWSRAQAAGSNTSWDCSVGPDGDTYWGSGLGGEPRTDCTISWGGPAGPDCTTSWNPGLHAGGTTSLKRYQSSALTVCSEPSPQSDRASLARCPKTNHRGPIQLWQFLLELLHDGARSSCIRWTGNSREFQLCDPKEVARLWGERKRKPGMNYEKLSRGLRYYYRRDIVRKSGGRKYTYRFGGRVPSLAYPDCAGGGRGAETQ
The settings on record: protein: recombinant; tags: N-terminal GST; dsDNA, one strand shown. The procedure, abridged:
as §1

Another test deals with T5, ELF3 (Homo sapiens, UniProt P78545 1-371).
T5 sequence: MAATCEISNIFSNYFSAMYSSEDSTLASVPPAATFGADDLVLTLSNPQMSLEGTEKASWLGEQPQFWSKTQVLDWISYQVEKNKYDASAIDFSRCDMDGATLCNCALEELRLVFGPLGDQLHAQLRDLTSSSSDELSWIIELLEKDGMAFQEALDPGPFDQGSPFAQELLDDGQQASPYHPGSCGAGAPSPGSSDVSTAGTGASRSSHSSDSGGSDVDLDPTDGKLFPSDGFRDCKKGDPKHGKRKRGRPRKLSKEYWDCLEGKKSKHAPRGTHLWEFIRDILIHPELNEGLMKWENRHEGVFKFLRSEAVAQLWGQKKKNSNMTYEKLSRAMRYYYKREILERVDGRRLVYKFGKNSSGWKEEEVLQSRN
The following applies: protein: recombinant; tags: N-terminal GST; dsDNA, one strand shown. The procedure, abridged: as §1

The target in a further test is CRX (Homo sapiens, UniProt O43186 1-299). The following applies: protein: recombinant; tags: N-terminal GST; dsDNA, one strand shown. The procedure, abridged: as §1
Chain of CRX (O43186 whole entry): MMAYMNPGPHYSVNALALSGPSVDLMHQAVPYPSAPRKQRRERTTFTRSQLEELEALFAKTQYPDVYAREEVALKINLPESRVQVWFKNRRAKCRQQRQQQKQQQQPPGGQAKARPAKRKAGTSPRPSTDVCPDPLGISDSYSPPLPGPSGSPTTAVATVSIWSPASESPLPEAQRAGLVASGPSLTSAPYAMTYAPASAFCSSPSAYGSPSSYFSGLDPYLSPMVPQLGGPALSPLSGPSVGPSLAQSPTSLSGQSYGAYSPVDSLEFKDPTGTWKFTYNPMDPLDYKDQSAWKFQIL
The next test addresses ETV1 (Homo sapiens, UniProt P50549 1-477). The following applies: protein: recombinant; tags: N-terminal GST; dsDNA, one strand shown. The procedure, abridged:
as §1

The next test concerns the target T6, ERF (Homo sapiens, UniProt P50548 1-548).
T6 sequence: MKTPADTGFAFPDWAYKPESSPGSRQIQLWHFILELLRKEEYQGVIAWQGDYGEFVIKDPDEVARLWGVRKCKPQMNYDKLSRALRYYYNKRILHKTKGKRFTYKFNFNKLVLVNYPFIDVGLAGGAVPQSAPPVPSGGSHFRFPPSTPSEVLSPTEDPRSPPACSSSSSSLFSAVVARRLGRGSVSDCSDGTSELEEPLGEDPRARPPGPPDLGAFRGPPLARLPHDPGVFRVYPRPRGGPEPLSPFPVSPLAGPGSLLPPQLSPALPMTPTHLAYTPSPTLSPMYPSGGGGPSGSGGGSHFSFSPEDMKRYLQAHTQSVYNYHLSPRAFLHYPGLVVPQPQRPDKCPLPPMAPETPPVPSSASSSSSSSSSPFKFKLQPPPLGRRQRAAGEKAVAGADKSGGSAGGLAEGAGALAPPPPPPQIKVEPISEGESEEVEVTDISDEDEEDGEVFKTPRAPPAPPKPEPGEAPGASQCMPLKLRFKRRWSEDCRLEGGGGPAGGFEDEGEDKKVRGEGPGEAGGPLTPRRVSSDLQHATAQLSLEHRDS
The following applies: protein: recombinant; tags: N-terminal GST; dsDNA, one strand shown. The gist of the method: as §1

For the next test, the target named is T7, ETV3L (Homo sapiens, UniProt Q6ZN32 1-361).
T7 sequence: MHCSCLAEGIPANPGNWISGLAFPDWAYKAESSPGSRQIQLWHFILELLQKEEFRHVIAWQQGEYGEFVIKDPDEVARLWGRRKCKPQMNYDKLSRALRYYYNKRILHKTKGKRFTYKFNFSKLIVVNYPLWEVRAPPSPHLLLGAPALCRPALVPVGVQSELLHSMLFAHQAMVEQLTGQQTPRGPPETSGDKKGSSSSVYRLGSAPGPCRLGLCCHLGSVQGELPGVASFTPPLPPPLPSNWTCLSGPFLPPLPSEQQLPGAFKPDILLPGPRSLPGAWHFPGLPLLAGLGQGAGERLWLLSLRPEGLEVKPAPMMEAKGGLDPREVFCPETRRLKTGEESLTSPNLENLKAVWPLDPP
The settings on record: protein: recombinant; tags: N-terminal GST; dsDNA, one strand shown. The gist of the method: as §1

Another test addresses T8, ETS2 (Homo sapiens, UniProt P15036 1-469).
T8 sequence: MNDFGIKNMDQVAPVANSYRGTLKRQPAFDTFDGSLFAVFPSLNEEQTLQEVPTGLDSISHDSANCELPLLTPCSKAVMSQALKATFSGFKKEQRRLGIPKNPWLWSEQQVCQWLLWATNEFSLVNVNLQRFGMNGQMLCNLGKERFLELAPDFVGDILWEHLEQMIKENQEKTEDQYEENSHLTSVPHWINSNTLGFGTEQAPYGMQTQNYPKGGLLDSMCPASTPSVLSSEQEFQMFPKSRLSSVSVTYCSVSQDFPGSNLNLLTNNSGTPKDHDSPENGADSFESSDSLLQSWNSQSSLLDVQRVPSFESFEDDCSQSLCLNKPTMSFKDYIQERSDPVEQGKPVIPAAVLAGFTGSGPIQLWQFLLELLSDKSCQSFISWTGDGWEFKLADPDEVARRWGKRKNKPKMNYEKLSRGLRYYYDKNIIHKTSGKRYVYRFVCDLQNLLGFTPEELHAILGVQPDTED
The following applies: protein: recombinant; tags: N-terminal GST; dsDNA, one strand shown. The procedure, abridged:
as §1

A further test has as its target T9, SPDEF (Homo sapiens, UniProt O95238 1-335).
T9 sequence: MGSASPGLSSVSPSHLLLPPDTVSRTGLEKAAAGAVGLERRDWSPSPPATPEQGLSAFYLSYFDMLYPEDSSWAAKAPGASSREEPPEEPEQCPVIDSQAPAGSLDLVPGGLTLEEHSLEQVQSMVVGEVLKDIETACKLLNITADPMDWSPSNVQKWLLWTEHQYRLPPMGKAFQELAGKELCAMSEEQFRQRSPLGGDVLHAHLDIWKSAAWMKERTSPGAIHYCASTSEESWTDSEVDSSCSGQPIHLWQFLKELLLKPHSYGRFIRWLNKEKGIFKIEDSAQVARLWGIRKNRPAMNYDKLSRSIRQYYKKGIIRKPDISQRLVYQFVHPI
The settings on record: protein: recombinant; tags: N-terminal GST; dsDNA, one strand shown. The gist of the method:
as §1

The target in the next test is T10, ETV7 (Homo sapiens, UniProt Q9Y603 1-341).
T10 sequence: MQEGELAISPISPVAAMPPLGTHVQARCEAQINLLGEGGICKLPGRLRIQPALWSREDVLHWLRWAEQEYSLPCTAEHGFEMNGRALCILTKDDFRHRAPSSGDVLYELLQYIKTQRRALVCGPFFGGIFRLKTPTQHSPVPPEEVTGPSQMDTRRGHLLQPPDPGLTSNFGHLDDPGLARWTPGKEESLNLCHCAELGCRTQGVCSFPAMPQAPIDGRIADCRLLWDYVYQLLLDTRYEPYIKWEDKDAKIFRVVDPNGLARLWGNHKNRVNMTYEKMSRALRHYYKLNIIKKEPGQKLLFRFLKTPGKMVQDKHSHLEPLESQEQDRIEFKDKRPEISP
The following applies: protein: recombinant; tags: N-terminal GST; dsDNA, one strand shown. The procedure, abridged: as §1

Another test has as its target T11, ELF5 (Homo sapiens, UniProt Q9UKW6-2 1-255).
T11 sequence: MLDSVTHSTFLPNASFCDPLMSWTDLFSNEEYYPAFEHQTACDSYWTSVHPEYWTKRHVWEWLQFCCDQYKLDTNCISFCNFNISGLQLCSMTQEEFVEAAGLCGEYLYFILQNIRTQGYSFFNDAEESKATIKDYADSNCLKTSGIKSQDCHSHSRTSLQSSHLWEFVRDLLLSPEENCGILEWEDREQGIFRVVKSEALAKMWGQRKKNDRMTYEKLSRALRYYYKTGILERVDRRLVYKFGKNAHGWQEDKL
The following applies: protein: recombinant; tags: N-terminal GST; dsDNA, one strand shown. The gist of the method: as §1

The target in a further test is T12, ETV3 (Homo sapiens, UniProt P41162-2 1-143).
T12 sequence: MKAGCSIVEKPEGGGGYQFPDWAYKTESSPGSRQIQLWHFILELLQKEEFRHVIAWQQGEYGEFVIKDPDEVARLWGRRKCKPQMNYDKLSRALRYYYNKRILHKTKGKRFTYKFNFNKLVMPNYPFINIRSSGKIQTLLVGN
The following applies: protein: recombinant; tags: N-terminal GST; dsDNA, one strand shown. The procedure, abridged: as §1

The next test concerns the target ETV6 (Homo sapiens, UniProt P41212 1-452). The following applies: protein: recombinant; tags: N-terminal GST; dsDNA, one strand shown. The gist of the method:
as §1

Chain of ETV6 (P41212 whole entry): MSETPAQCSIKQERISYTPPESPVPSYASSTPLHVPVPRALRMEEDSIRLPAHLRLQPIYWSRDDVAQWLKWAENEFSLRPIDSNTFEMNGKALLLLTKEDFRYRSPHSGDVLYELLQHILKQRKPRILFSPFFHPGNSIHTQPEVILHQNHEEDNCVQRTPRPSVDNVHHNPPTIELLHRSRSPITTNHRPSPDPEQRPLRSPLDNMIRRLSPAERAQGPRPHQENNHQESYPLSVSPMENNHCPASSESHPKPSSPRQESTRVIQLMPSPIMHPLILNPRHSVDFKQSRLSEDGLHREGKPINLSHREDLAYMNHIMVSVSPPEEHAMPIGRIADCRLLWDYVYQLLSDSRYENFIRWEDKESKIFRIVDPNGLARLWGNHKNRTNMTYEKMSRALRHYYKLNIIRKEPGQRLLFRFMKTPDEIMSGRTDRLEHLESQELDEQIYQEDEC
Chain of ETV1 (P50549 whole entry): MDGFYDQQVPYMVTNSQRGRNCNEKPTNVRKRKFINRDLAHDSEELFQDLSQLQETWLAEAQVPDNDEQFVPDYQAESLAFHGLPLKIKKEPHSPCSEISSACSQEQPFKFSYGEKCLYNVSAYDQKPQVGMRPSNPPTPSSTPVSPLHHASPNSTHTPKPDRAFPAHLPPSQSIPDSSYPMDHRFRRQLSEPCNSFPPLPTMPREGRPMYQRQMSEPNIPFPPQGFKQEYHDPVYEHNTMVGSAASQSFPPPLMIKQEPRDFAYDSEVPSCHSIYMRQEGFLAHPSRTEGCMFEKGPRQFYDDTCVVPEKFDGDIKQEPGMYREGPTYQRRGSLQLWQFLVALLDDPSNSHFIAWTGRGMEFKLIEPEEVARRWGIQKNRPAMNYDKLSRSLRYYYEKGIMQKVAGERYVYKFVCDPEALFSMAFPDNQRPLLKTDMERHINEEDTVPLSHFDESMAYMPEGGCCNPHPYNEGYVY
Chain of ELF4 (Q99607 whole entry): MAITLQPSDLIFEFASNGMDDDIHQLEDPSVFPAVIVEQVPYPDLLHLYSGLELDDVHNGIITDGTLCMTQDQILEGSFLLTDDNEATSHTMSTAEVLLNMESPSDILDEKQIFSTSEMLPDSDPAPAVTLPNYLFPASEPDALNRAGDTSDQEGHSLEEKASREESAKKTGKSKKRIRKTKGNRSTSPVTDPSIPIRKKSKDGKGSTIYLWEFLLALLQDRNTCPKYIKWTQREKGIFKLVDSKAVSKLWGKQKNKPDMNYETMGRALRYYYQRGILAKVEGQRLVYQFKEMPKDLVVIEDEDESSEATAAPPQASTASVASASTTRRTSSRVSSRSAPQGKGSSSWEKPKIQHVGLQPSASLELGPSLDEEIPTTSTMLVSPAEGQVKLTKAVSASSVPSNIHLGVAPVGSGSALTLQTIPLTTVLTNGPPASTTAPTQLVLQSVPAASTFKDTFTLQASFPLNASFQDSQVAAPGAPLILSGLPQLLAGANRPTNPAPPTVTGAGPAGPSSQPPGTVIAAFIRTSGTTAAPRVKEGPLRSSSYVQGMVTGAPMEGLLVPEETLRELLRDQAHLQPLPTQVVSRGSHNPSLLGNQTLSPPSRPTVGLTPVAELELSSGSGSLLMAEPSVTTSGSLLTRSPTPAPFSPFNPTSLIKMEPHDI

Consider ATTTTG, for which the binding signal is 1.15 fold enrichment (6-mer frequency, TF over GST control) with FEV; 1.28 fold enrichment (6-mer frequency, TF over GST control) with ETV5; 1.28 fold enrichment (6-mer frequency, TF over GST control) with HSF1; 1.09 fold enrichment (6-mer frequency, TF over GST control) in the test with SPIC; 1.25 fold enrichment (6-mer frequency, TF over GST control) in the test with ELF4; 1.31 fold enrichment (6-mer frequency, TF over GST control) with ELK4. The binding signal with ETV2 is 1.33 fold enrichment (6-mer frequency, TF over GST control); with ELF3 it was 1.31 fold enrichment (6-mer frequency, TF over GST control); in the test with CRX, 1.32 fold enrichment (6-mer frequency, TF over GST control); with ETV1, 1.31 fold enrichment (6-mer frequency, TF over GST control); with ERF, 1.24 fold enrichment (6-mer frequency, TF over GST control); with ETV3L, 1.29 fold enrichment (6-mer frequency, TF over GST control). Further, the binding signal with ETS2 was 1.2 fold enrichment (6-mer frequency, TF over GST control); in the test with SPDEF it was 1.09 fold enrichment (6-mer frequency, TF over GST control); with ETV7, 1.14 fold enrichment (6-mer frequency, TF over GST control); in the test with ELF5, 1.2 fold enrichment (6-mer frequency, TF over GST control); in the test with ETV3, 1.1 fold enrichment (6-mer frequency, TF over GST control); with ETV6, 1.24 fold enrichment (6-mer frequency, TF over GST control).
